{"source": "PubChem BioAssay AID1159580", "about": "(chemical genetic matrix, 2015)", "test": "chemical genetic growth profiling, strain panel (AID 1159580);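 note: tested at 20 µM; growth read once vehicle control cultures reached saturation at 30 °C; 1 = growth at the plate median or of vehicle wells; lower values mean less growth of the strain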", "settings": "S. cerevisiae deletion strains, growth OD", "key": {"[1]": {"settings": "locus YDL101C, strain DUN1, hits give low values"}, "[2]": {"settings": "locus YHR030C, strain SLT2, hits give low values"}}, "note": "The campaign covered roughly 5,500 compounds. About 2,000 (36%) were called active. Another 18% or so got no clear call; they are omitted. The list shows a part of the results. A number with no mark means an inactive call. Cut-off read from the data, not from the text of the source: active = normalized growth mostly below about 0.91 (no sharp cut-off); inconclusive = no clear call, values can overlap the other calls; inactive = mostly above about 0.92.", "data": [{"compound": "CC1=CC(C)(C)NC(=S)N1", "values": [{"measurement": "normalized growth", "setting": "locus YAL013W, strain DEP1, hits give low values", "result": 1.01}, {"measurement": "normalized growth", "setting": "locus YBR229C, strain ROT2, hits give low values", "result": 1.01}, {"measurement": "normalized growth", "setting": "[1]", "result": 1}, {"measurement": "normalized growth", "setting": "locus YDR150W, strain NUM1, hits give low values", "result": 0.981}, {"measurement": "normalized growth", "setting": "locus YEL061C, strain CIN8, hits give low values", "result": 1.01}, {"measurement": "normalized growth", "setting": "locus YGR078C, strain PAC10, hits give low values", "result": 1}, {"measurement": "normalized growth", "setting": "locus YGR229C, strain SMI1, hits give low values", "result": 1.02}, {"measurement": "normalized growth", "setting": "[2]", "result": 1.06}, {"measurement": "normalized growth", "setting": "locus YHR087W, strain rtc3, hits give low values", "result": 1}, {"measurement": "normalized growth", "setting": "locus YJR043C, strain POL32, hits give low values", "result": 1}, {"measurement": "normalized growth", "setting": "locus YJR075W, strain HOC1, hits give low values", "result": 1.01}, {"measurement": "normalized growth", "setting": "locus YKL190W, strain CNB1, hits give low values", "result": 1.01}, {"measurement": "normalized growth", "setting": "locus YLR039C, strain RIC1, hits give low values", "result": 1.01}, {"measurement": "normalized growth", "setting": "locus YLR058C, strain SHM2 (second series), hits give low values", "result": 1}, {"measurement": "normalized growth", "setting": "locus YLR085C, strain ARP6, hits give low values", "result": 0.984}, {"measurement": "normalized growth", "setting": "locus YLR262C, strain YPT6, hits give low values", "result": 1.05}, {"measurement": "normalized growth", "setting": "locus YML094W, strain GIM5, hits give low values", "result": 0.996}, {"measurement": "normalized growth", "setting": "locus YMR219W, strain ESC1, hits give low values", "result": 1}, {"measurement": "normalized growth", "setting": "locus YMR263W, strain SAP30, hits give low values", "result": 1.02}, {"measurement": "normalized growth", "setting": "locus YNL153C, strain GIM3, hits give low values", "result": 0.997}, {"measurement": "normalized growth", "setting": "locus YNL298W, strain CLA4 (second series), hits give low values", "result": 1}, {"measurement": "normalized growth", "setting": "locus YNL322C, strain KRE1, hits give low values", "result": 1.01}, {"measurement": "normalized growth", "setting": "locus YNR030W, strain Alg12, hits give low values", "result": 1.01}, {"measurement": "normalized growth", "setting": "locus YPL055C, strain LGE1, hits give low values", "result": 0.984}, {"measurement": "normalized growth", "setting": "locus YPL241C, strain CIN2, hits give low values", "result": 1.03}, {"measurement": "normalized growth", "setting": "locus YPR135W, strain CTF4, hits give low values", "result": 1.06}]}, {"compound": "Oc1ccc(-n2nnnc2SCc2ccc(OC(F)(F)F)cc2)cc1", "values": [{"measurement": "normalized growth", "setting": "locus YAR019C, strain CDC15, hits give low values", "result": 0.974}, {"measurement": "normalized growth", "setting": "locus YBL105C, strain PKC1, hits give low values", "result": 0.971}, {"measurement": "normalized growth", "setting": "locus YBR135W, strain CKS1, hits give low values", "result": 0.979}, {"measurement": "normalized growth", "setting": "locus YBR136W, strain MEC1, hits give low values", "result": 0.975}, {"measurement": "normalized growth", "setting": "locus YBR160W, strain CDC28, hits give low values", "result": 0.971}, {"measurement": "normalized growth", "setting": "locus YDL017W, strain CDC7, hits give low values", "result": 0.982}, {"measurement": "normalized growth", "setting": "locus YDL028C, strain MPS1, hits give low values", "result": 0.979}, {"measurement": "normalized growth", "setting": "[1]", "result": 0.988}, {"measurement": "normalized growth", "setting": "locus YDL108W, strain KIN28, hits give low values", "result": 0.972}, {"measurement": "normalized growth", "setting": "locus YDL132W, strain cdc53, hits give low values", "result": 0.984}, {"measurement": "normalized growth", "setting": "locus YDL214C, strain PRR2, hits give low values", "result": 0.815}, {"measurement": "normalized growth", "setting": "locus YDR052C, strain DBF4, hits give low values", "result": 0.984}, {"measurement": "normalized growth", "setting": "locus YDR054C, strain cdc34, hits give low values", "result": 0.968}, {"measurement": "normalized growth", "setting": "locus YDR226W, strain ADK1, hits give low values", "result": 0.98}, {"measurement": "normalized growth", "setting": "locus YDR477W, strain SNF1, hits give low values", "result": 0.783}, {"measurement": "normalized growth", "setting": "locus YER123W, strain YCK3, hits give low values", "result": 0.651}, {"measurement": "normalized growth", "setting": "locus YER133W, strain GLC7, hits give low values", "result": 0.767}, {"measurement": "normalized growth", "setting": "locus YFL009W, strain cdc4, hits give low values", "result": 0.975}, {"measurement": "normalized growth", "setting": "locus YFL029C, strain CAK1, hits give low values", "result": 0.97}, {"measurement": "normalized growth", "setting": "locus YFR003C, strain YPI1, hits give low values", "result": 0.98}, {"measurement": "normalized growth", "setting": "locus YFR019W, strain FAB1, hits give low values", "result": 0.794}, {"measurement": "normalized growth", "setting": "locus YFR028C, strain CDC14, hits give low values", "result": 0.97}, {"measurement": "normalized growth", "setting": "locus YGR040W, strain KSS1, hits give low values", "result": 0.747}, {"measurement": "normalized growth", "setting": "locus YGR052W, strain FMP48, hits give low values", "result": "0.577 (active)"}, {"measurement": "normalized growth", "setting": "locus YGR092W, strain DBF2, hits give low values", "result": 0.663}, {"measurement": "normalized growth", "setting": "[2]", "result": "0.554 (active)"}, {"measurement": "normalized growth", "setting": "locus YHR079C, strain IRE1, hits give low values", "result": 0.563}, {"measurement": "normalized growth", "setting": "locus YHR082C, strain KSP1, hits give low values", "result": 0.617}, {"measurement": "normalized growth", "setting": "locus YHR205W, strain SCH9, hits give low values", "result": 0.867}, {"measurement": "normalized growth", "setting": "locus YIL147C, strain SLN1, hits give low values", "result": 0.984}, {"measurement": "normalized growth", "setting": "locus YJL095W, strain BCK1, hits give low values", "result": 0.597}, {"measurement": "normalized growth", "setting": "locus YJL128C, strain PBS2, hits give low values", "result": 0.932}, {"measurement": "normalized growth", "setting": "locus YJL157C, strain FAR1, hits give low values", "result": 0.832}, {"measurement": "normalized growth", "setting": "locus YJR016C, strain ILV3, hits give low values", "result": 0.977}, {"measurement": "normalized growth", "setting": "locus YJR066W, strain TOR1 (second series), hits give low values", "result": 0.738}, {"measurement": "normalized growth", "setting": "locus YJR066W, strain TOR1, hits give low values", "result": 0.647}, {"measurement": "normalized growth", "setting": "locus YKL048C, strain ELM1, hits give low values", "result": "0.635 (active)"}, {"measurement": "normalized growth", "setting": "locus YKL067W, strain YNK1, hits give low values", "result": 0.794}, {"measurement": "normalized growth", "setting": "locus YKL101W, strain HSL1, hits give low values", "result": "0.716 (active)"}, {"measurement": "normalized growth", "setting": "locus YKL193C, strain SDS22, hits give low values", "result": 0.978}, {"measurement": "normalized growth", "setting": "locus YKL203C, strain TOR2, hits give low values", "result": 0.803}, {"measurement": "normalized growth", "setting": "locus YLR113W, strain HOG1, hits give low values", "result": "0.523 (active)"}, {"measurement": "normalized growth", "setting": "locus YLR133W, strain CKI1, hits give low values", "result": 0.835}, {"measurement": "normalized growth", "setting": "locus YLR403W, strain SFP1, hits give low values", "result": 0.828}, {"measurement": "normalized growth", "setting": "locus YML070W, strain DAK1, hits give low values", "result": 0.703}, {"measurement": "normalized growth", "setting": "locus YMR001C, strain CDC5, hits give low values", "result": 0.97}, {"measurement": "normalized growth", "setting": "locus YMR205C, strain PFK2 (second series), hits give low values", "result": 0.782}, {"measurement": "normalized growth", "setting": "locus YMR277W, strain FCP1, hits give low values", "result": 0.981}, {"measurement": "normalized growth", "setting": "locus YNL006W, strain LST8, hits give low values", "result": 0.981}, {"measurement": "normalized growth", "setting": "locus YNL020C, strain ARK1, hits give low values", "result": 0.805}, {"measurement": "normalized growth", "setting": "locus YNL161W, strain CBK1, hits give low values", "result": 0.976}, {"measurement": "normalized growth", "setting": "locus YNL183C, strain NPR1, hits give low values", "result": 0.635}, {"measurement": "normalized growth", "setting": "locus YNL207W, strain RIO2, hits give low values", "result": 0.97}, {"measurement": "normalized growth", "setting": "locus YNL222W, strain SSU72, hits give low values", "result": 0.966}, {"measurement": "normalized growth", "setting": "locus YNL307C, strain MCK1 (second series), hits give low values", "result": 0.791}, {"measurement": "normalized growth", "setting": "locus YOL078W, strain AVO1, hits give low values", "result": 0.978}, {"measurement": "normalized growth", "setting": "locus YOL136C, strain PFK27, hits give low values", "result": 0.75}, {"measurement": "normalized growth", "setting": "locus YOR061W, strain CKA2, hits give low values", "result": 0.772}, {"measurement": "normalized growth", "setting": "locus YOR119C, strain RIO1, hits give low values", "result": 0.806}, {"measurement": "normalized growth", "setting": "locus YOR231W, strain MKK1, hits give low values", "result": "0.509 (active)"}, {"measurement": "normalized growth", "setting": "locus YOR329C, strain SCD5, hits give low values", "result": 0.986}, {"measurement": "normalized growth", "setting": "locus YPL031C, strain PHO85, hits give low values", "result": 0.725}, {"measurement": "normalized growth", "setting": "locus YPL153C, strain RAD53, hits give low values", "result": "0.599 (active)"}, {"measurement": "normalized growth", "setting": "locus YPL204W, strain HRR25, hits give low values", "result": "0.622 (active)"}, {"measurement": "normalized growth", "setting": "locus YPL209C, strain IPL1, hits give low values", "result": 0.977}, {"measurement": "normalized growth", "setting": "locus YPL256C, strain CLN2, hits give low values", "result": "0.467 (active)"}, {"measurement": "normalized growth", "setting": "locus YPR025C, strain CCL1, hits give low values", "result": 0.975}, {"measurement": "normalized growth", "setting": "locus YPR106W, strain ISR1, hits give low values", "result": 0.971}, {"measurement": "normalized growth", "setting": "locus YPR111W, strain DBF20, hits give low values", "result": 0.967}, {"measurement": "normalized growth", "setting": "strain NNK1, hits give low values", "result": 0.979}, {"measurement": "normalized growth", "setting": "strain TSCII, hits give low values", "result": 0.983}]}]}
